Results as given in PubChem BioAssay AID493056 (National Center for Advancing Translational Sciences (NCATS), 2011).
Screen size: about 360,000 compounds; about 2,400 (0.67%) were called active. This excerpt belongs to a sample that is enriched for actives. Unmarked numbers belong to inactive results. Rule as the data show it: active = enhancement above about 30%; inactive = the rest.

Target: Thyrotropin-releasing hormone receptor (Homo sapiens) (UniProt P34981)
Test: qHTS for Small Molecule Agonists and Allosteric Enhancers of Human TRH Receptor: Primary Screen for Enhancers; also: 0% is about no effect
Conditions: TRHR cells, fluo-8 calcium fluorescence, EC20 TRH enhancement; at 2 µM; active compounds read high
How it was run: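 TRHR-expressing cells loaded with fluo-8 calcium dye were read kinetically (ex 480/em 530) during compound addition, then stimulated with an EC20 of TRH (10 nM final). Enhancement of the Gq-mediated intracellular calcium response was scored.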

Thyrotropin-releasing hormone receptor (Homo sapiens), sequence (P34981 whole entry, looked up): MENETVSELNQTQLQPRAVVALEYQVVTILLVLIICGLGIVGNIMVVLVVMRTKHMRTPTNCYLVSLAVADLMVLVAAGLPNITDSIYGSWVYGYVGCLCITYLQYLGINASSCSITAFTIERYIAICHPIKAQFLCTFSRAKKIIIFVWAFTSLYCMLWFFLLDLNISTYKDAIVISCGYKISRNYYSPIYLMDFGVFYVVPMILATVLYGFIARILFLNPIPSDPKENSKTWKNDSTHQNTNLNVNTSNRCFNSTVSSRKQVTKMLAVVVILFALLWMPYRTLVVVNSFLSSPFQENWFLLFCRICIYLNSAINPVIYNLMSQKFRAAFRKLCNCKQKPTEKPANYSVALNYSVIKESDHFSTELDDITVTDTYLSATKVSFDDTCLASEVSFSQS

Structure (SMILES) | enhancement
CCc1ccc(N2C(=O)CN(S(=O)(=O)CC)CC2(C)C(=O)NC2CCCCC2)cc1 (stereo not given) | -0.256%
O=C1C(F)N([S+](=O)([O-])c2ccc3c(c2)OCCO3)CCN1[S+](=O)([O-])c1c(F)cccc1F (stereo not given) | 3.19%
Cc1ccc2c(=O)c(C(=O)c3ccc(F)cc3)cn(CC(=O)NC3CCCCC3)c2n1 | 7.98%
N#Cc1ccc(Oc2cc(C(F)(F)F)nc(-c3ccccn3)n2)cc1 | 55.8% (active)
CC1Cc2cc(S(=O)(=O)CCC(=O)NCc3ccc(Cl)cc3)ccc2N1C(=O)C1CC1 (stereo not given) | 3.17%
Cc1cc(C)cc(NC(=O)CCCc2nc(-c3ccccc3Cl)no2)c1 | -21.4%
CSc1nc(=O)c2c(n1C)NC(=O)CC2c1ccccc1OC(C)C (stereo not given) | 1.92%
Cc1nc2nc(NCc3cccc(Br)c3)[nH]n2c(=O)c1Cc1ccccc1 | 2.4%
COc1ccccc1Nc1nc(N)nc(N)c1S(=O)(=O)c1ccccc1 | 2.56%
Cc1ccc(NC2=C(c3ccc(C(F)(F)F)cc3)C(=O)c3ccccc32)cc1F | -15.7%
Cc1ccc(N(C(=O)CNC(=O)c2ccco2)C(C(=O)NC2CCCC2)c2ccncc2)cc1 (stereo not given) | 0.937%
CC(C)Cn1c(C2CC(=O)N(c3ccccc3Cl)C2)nc2ccccc21 (stereo not given) | -0.635%
CCC(=O)Nc1c(C(=O)N2CCN(c3ccc(F)cc3)CC2)oc2ccccc12 | -8.72%
CSc1nnnn1-c1c(C)cc(C)cc1C | 41.9% (active)
Cc1cc(C)n(S(=O)(=O)c2cccc([N+](=O)[O-])c2)n1 | -7.84%
Cc1ccc(C(=O)Nc2cc3c(cc2N2CCCC2)n(C)c(=O)c(=O)n3C)cc1 | 32.4% (active)
CCCCN(CC)CCCNC(=O)c1nn(C)c2c1CSc1ccccc1-2 | -0.263%
COc1ccc(C2CC(=O)Nc3c2c(=O)nc2c(C)cccn32)cc1OC (stereo not given) | 15%
CCOC(=O)c1[nH]c(C)c(C(=O)OCC(=O)N2c3ccccc3CC2C)c1C (stereo not given) | -0.269%
COc1cc(C2C3=C(CCCC3=O)OC3=C2C(=O)CCC3)ccc1OCC(=O)Nc1ccccc1 | 78.2% (active)
CCn1c(=O)c(=O)n(CC)c2cc(N3CCCCC3)c(NC(=O)c3cccc(F)c3)cc21 | 4.18%
CCOC(=O)C1CCN(C(=O)Nc2cccc(OC)c2)CC1 | -1.73%
CC(=O)N1CCCc2cc(S(=O)(=O)N3CCC(C(=O)NCc4ccc(C)cc4)CC3)ccc21 | 4%

Structure (SMILES) | enhancement
Cc1c(/C=N\NC(=O)c2cc3ccccc3o2)c2ccccc2n1C | 44.3% (active)
CCOc1ccc(C(C)=O)cc1COC(=O)CNC(=O)c1cccs1 | 34.6% (active)
COc1ccc2oc(=O)c(-c3cn4c(n3)sc3cc(OC)ccc34)cc2c1 | 1.26%
CCOC(=O)CSc1nccc(N(C)C)c1C#N | 36.1% (active)
NS(=O)(=O)c1cccc(NC(=O)CSc2nc3ccccc3n2-c2ccccc2)c1 | 41.7% (active)
COc1ccc(Nc2cc(=O)n(-c3ccccc3)c3c2c(=O)n(C)c(=O)n3C)cc1 | -11.6%
O=C(NCC(=O)N(CC1CCCO1)C(C(=O)NC1CCCCC1)c1ccccc1)c1ccco1 (stereo not given) | 35.9% (active)
Cc1ccc(-n2cnc3cc(C(=O)NCCC4=CCCCC4)ccc32)cc1Cl | -5.29%
Cc1c(C(=O)N(C)C)sc2c1c(=O)n(-c1ccc(F)cc1)c(=O)n2CC(=O)N(C)c1ccccc1 | -2.28%
CCN(CC)c1cc(NC2CCCCC2)c2c3c(onc13)-c1ccccc1C2=O | 3.4%
Cc1cccc(NC(=O)CN2CCCN(S(=O)(=O)c3ccc(Br)s3)CC2)c1 | 9.87%
CCOc1ccc(Nc2ncnc3scc(-c4ccc(OC)cc4)c23)cc1 | -0.508%
O=C(CSc1ncc(CO)n1Cc1ccc(F)cc1)NCc1ccco1 | -2.31%
CC(C)C(=O)N1CCN(c2nc(-c3ccccc3)c3c(c2C#N)CC(C)(C)OC3)CC1 | -1.59%
COC(=O)c1cc(NC(=O)CN2CCN(C(C)=O)CC2)cc(C(=O)OC)c1 | 6.58%
COc1cc2c(cc1OC)C(COc1ccc(F)cc1)N(C(=O)c1ccccc1F)CC2 (stereo not given) | -0.875%
CC(=O)c1ccc(N2CCN(C3C(=O)c4ccccc4N3C(C)=O)CC2)cc1 (stereo not given) | -5.78%
O=C(O)c1ccc(Nc2nc(-c3ccccc3)c3cc(Br)ccc3n2)cc1 | 7.15%
O=C(C1Cc2ccccc2CN1C(=O)c1ccco1)N1CCN(c2ccccc2)CC1 (stereo not given) | 36% (active)
COc1ccc(-c2ccc(=O)n(CC(=O)Nc3ccc(Br)cc3F)n2)cc1 | 5.81%
Cc1ccc(C)c(NC(=O)C2CCCN(S(=O)(=O)c3cn(C)cn3)C2)c1 (stereo not given) | 12.8%
O=C(c1ccc2ccccc2n1)N1CCN(c2ccccc2Cl)CC1 | 2.59%
O=c1c(=O)n(Cc2c(F)cccc2Cl)ccn1Cc1ccccc1 | 6.97%

Structure (SMILES) | enhancement
COc1ccc(NC(=O)CSc2nc(NS(=O)(=O)c3ccc(C)cc3)cc(=O)[nH]2)cc1 | -7.18%
COc1ccc(OC)c(NC(=O)Cn2c(=O)n(Cc3ccccc3)c(=O)c3ccccc32)c1 | -7.19%
O=[S+]([O-])(c1ccc2c(c1)OCCO2)N1CCN([S+](=O)([O-])c2c(Cl)cc(Cl)cc2Br)CC1 | -1.85%
Cc1cccc(NC(=O)CSc2nc3c([nH]c4ccccc43)c(=O)n2-c2cc(C)cc(C)c2)c1 | 1.49%
Oc1ccc(Cl)cc1C1C=C(c2ccc3c(c2)OCO3)NC(c2c(F)cccc2Cl)N1 (stereo not given) | -2.95%
CCOc1ccc(-n2c(SCC(=O)NCc3ccccc3)nc3n[nH]c(C)c3c2=N)cc1 | -5.76%
CC(CCc1ccccc1)NC(=O)c1cnc(Cl)c(Cl)c1 (stereo not given) | -11.8%
COc1ccc(C2Sc3ccccc3NC3=C2C(=O)c2ccccc23)c(OC)c1OC (stereo not given) | -4.93%
O=C(Nc1n[nH]c(C(F)(F)F)n1)c1cccs1 | -3.09%
COC(=O)c1ccccc1NC(=O)c1ccc2c(=O)n3c(nc2c1)CCCCC3 | 1.88%
O=C(CC(n1cncn1)C(Cl)(Cl)Cl)c1ccc([N+](=O)[O-])cc1 (stereo not given) | 0.518%
O=C(CC12CC3CC(CC(C3)C1)C2)NCc1ccco1 | -4.28%
CCOCCCNC(=O)c1c(NC(=O)c2nc(SC)ncc2Cl)sc2c1CCCC2 | 6.4%
Cn1c(=O)c2c(ncn2CC(=O)Nc2cccc(C(F)(F)F)c2)n(C)c1=O | -2.46%
CCOc1cc(C2C(C(=O)Nc3ccc(OC)cc3)=C(C)Nc3nc(SC)nn32)ccc1O (stereo not given) | -5.28%
CCC(=O)N1c2ccccc2CC1C(=O)N1CCN(c2ccccc2)CC1 (stereo not given) | -2.98%
C/C(=C\c1ccco1)CN1CCC(N2CCC(C(=O)N3CCOCC3)CC2)CC1 | 46.7% (active)
Cc1nn(Cc2ccccc2)c(C)c1C(=O)NCCCN1CCCC1=O | 8.55%
Cc1ccccc1N1CCN(S(=O)(=O)c2ccc3ccccc3c2)CC1 | -5.29%
O=C(COC(=O)CSc1nnc(-c2ccc(Cl)cc2)o1)Nc1cc(Cl)cc(Cl)c1 | -8.1%
COc1ccccc1CNC(=O)c1ccc(-n2c(C)cc3c2CCCC3)cc1 | -0.647%
COc1cccc(-c2cc(C(=O)Nc3ccc(C)cc3)[nH]n2)c1 | -0.168%
COC(=O)c1cccc(NC(=O)CSc2nc(C)cc(=O)[nH]2)c1 | 36.7% (active)

Structure (SMILES) | enhancement
Cc1ccc2oc(C(=O)Nc3ccc(S(=O)(=O)N4CCCCCC4)cc3)cc(=O)c2c1 | 0.734%
COc1c(Cl)cc(C(=O)N(Cc2ccccc2F)C2CCS(=O)(=O)C2)cc1Cl (stereo not given) | 34% (active)
CCOC(OCC)c1ccc(/C=C\c2nccc(N)n2)cc1 | 30% (active)
COc1ccc(N2CCN(C(=O)C3CCCN(C(=O)c4cc5sccc5n4C)C3)CC2)cc1 (stereo not given) | 32.5% (active)
Cc1cc(C)cc(NC(=O)NC2CCCCCCC2)c1 | -4.13%
COc1ccc(C2CC(=O)Nc3sc(=N)c4c(N)c(C#N)c(N)nc4c32)cc1OC (stereo not given) | 33.8% (active)
CCC(CC)c1nnc(NC(=O)C2=COCCO2)s1 | 36.4% (active)
Cc1nn(Cc2ccc(F)cc2)c(C)c1NC(=O)c1cc(CC(C)C)on1 | -1.79%
O=C(CSc1ccc(-c2cccs2)nn1)Nc1ccccc1F | 35.3% (active)
Cc1ccc(C)c(N2CCN(S(=O)(=O)c3ccc4c(c3)C(C(C)C)C(=O)N4)CC2)c1 (stereo not given) | -4.92%
COc1ccc(CCNC(=O)c2cnc3sc(N4CCCCCC4)nn3c2=O)cc1OC | 7.34%
COC(=O)c1c(NC(=O)c2ccc(Cl)c(Cl)c2)sc2c1CCCC2 | 12.7%
CCc1[nH]nc(C(=O)N2CCCC(CO)(Cc3ccc(F)cc3F)C2)c1C (stereo not given) | -3.46%
COC(=O)c1sc2ncccc2c1-n1c(C)ccc1C | 4.46%
O=C(C1CCN(C2CCN(Cc3ccc4cc(F)ccc4n3)CC2)CC1)N1CCCC1 | -6.35%
CN(C(=O)CSc1nnc(Nc2ccccc2)s1)C1CCS(=O)(=O)C1 (stereo not given) | 51.4% (active)
COc1ccc(NC(=O)CC2COc3ccccc3O2)c(OC)c1 (stereo not given) | -4.66%
Cc1ccc(C(=O)Nc2ccc(OCc3cc(=O)n4c5c(sc4n3)CCCC5)cc2)cc1 | -8.75%
CCCn1c2ccccc2c2cnn(CC(=O)NCC3CCN(Cc4ccc(C)cc4)CC3)c(=O)c21 | 1.43%
Cc1cc2nc(-c3ccc(NC(=O)c4cc5ccccc5o4)cc3)oc2cc1C | -7.25%
CC(C)Cn1c(N)c(C(=O)COC(=O)CN2C(=O)C3CC=CCC3C2=O)c(=O)n(C)c1=O (stereo not given) | 0.142%
